# This is one part of a sample in which the strongest signals are shown more often than they occur.
# B1: EPL1 (Trichoderma atroviride), A0PCX2 (protein)
# chain: MQLSNLFKLALFTAAVSADTVSYDTGYDDASRSLTVVSCSDGTNGLITRYHWQTQGQIPRFPYIGGAQAVAGWNSPNCGTCWKLTYSGKTIYVLAIDHTAAGFNIGLDAMNALTNGNAVALGRVSATASQVAVSNCGL
# Columns and labels:
# Test in all cases: glycan array binding signal (z-score within array); higher = stronger binding
# Conditions in all cases: glycan notation: IUPAC condensed, linker removed
# [1] = biological target: GlcNAc(b1-2)[GlcNAc(b1-6)]Man(a1-6)[GlcNAc(b1-4)][GlcNAc(b1-2)Man(a1-3)]Man(b1-4)GlcNAc(b1-4)GlcNAc
# Outline: (§1)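 Glycan array data came from 3228 arrays in the Consortium for Functional Glycomics database, and only arrays with an available protein sequence were kept. Glycan names were put into IUPAC-condensed notation, and columns mapping to the same glycan were averaged. The binding signal is a within-array Z-score, averaged across arrays of one protein sequence run at different concentrations or buffers and across linkers. A negative Z-score can be read as non-binding.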
# [2] = biological target: GlcNAc(b1-3)Gal(b1-4)GlcNAc(b1-3)Gal(b1-4)GlcNAc(b1-2)Man(a1-3)[GlcNAc(b1-3)Gal(b1-4)GlcNAc(b1-3)Gal(b1-4)GlcNAc(b1-2)Man(a1-6)]Man(b1-4)GlcNAc(b1-4)GlcNAc
# Outline: as §1
# [3] = biological target: GlcNAc(b1-3)Gal(b1-4)GlcNAc(b1-3)Gal(b1-4)GlcNAc(b1-3)Gal(b1-4)GlcNAc(b1-2)Man(a1-3)[GlcNAc(b1-3)Gal(b1-4)GlcNAc(b1-3)Gal(b1-4)GlcNAc(b1-3)Gal(b1-4)GlcNAc(b1-2)Man(a1-6)]Man(b1-4)GlcNAc(b1-4)[Fuc(a1-6)]GlcNAc
# Outline: as §1
# [4] = biological target: GlcNAc(b1-3)Gal(b1-4)GlcNAc(b1-3)Gal(b1-4)GlcNAc(b1-3)Gal(b1-4)GlcNAc(b1-2)[GlcNAc(b1-3)Gal(b1-4)GlcNAc(b1-3)Gal(b1-4)GlcNAc(b1-3)Gal(b1-4)GlcNAc(b1-6)]Man(a1-6)[GlcNAc(b1-3)Gal(b1-4)GlcNAc(b1-3)Gal(b1-4)GlcNAc(b1-3)Gal(b1-4)GlcNAc(b1-2)Man(a1-3)]Man(b1-4)GlcNAc(b1-4)[Fuc(a1-6)]GlcNAc
# Outline: as §1
# [5] = biological target: Man(a1-2)Man(a1-2)Man(a1-3)Man
# Outline: as §1
# MurNAc(b1-4)GlcNAc = biological target: MurNAc(b1-4)GlcNAc
# Outline: as §1
# [6] = biological target: Neu5Ac(a2-3)Gal(b1-3)GlcNAc(b1-2)Man
# Outline: as §1
# [7] = biological target: Neu5Ac(a2-3)Gal(b1-4)GlcNAc(b1-2)Man(a1-3)[GlcNAc(b1-4)][Neu5Ac(a2-3)Gal(b1-4)GlcNAc(b1-2)Man(a1-6)]Man(b1-4)GlcNAc(b1-4)GlcNAc
# Outline: as §1
# [8] = biological target: Neu5Ac(a2-3)Gal(b1-4)GlcNAc(b1-6)[Neu5Ac(a2-3)Gal(b1-3)]GalNAc
# Outline: as §1
# [9] = biological target: Neu5Ac(a2-3)Gal(b1-4)[Fuc(a1-3)]GlcNAc(b1-2)Man
# Outline: as §1
# [10] = biological target: Neu5Ac(a2-3)Gal(b1-4)[Fuc(a1-3)]GlcNAc(b1-3)GalNAc
# Outline: as §1
# [11] = biological target: Neu5Ac(a2-3)Gal(b1-4)[Fuc(a1-3)]GlcNAc(b1-6)[Neu5Ac(a2-3)Gal(b1-3)]GalNAc
# Outline: as §1
# [12] = biological target: Neu5Ac(a2-3)GalNAc(b1-4)GlcNAc
# Outline: as §1
# Neu5Ac(a2-6)Gal = biological target: Neu5Ac(a2-6)Gal
# Outline: as §1
# [13] = biological target: Neu5Ac(a2-6)Gal(b1-4)GlcNAc(b1-2)Man(a1-3)[GlcNAc(b1-2)Man(a1-6)]Man(b1-4)GlcNAc(b1-4)GlcNAc
# Outline: as §1
# [14] = biological target: Neu5Ac(a2-6)Gal(b1-4)GlcNAc(b1-2)Man(a1-6)[GlcNAc(b1-2)Man(a1-3)]Man(b1-4)GlcNAc(b1-4)GlcNAc
# Outline: as §1
# [15] = biological target: Neu5Ac(a2-6)Gal(b1-4)GlcNAc(b1-2)Man(a1-6)[Man(a1-3)]Man(b1-4)GlcNAc(b1-4)GlcNAc
# Outline: as §1
# [16] = biological target: Neu5Ac(a2-6)Gal(b1-4)GlcNAc(b1-3)Gal(b1-4)GlcNAc(b1-3)Gal(b1-4)GlcNAc(b1-2)Man(a1-3)[Neu5Ac(a2-6)Gal(b1-4)GlcNAc(b1-3)Gal(b1-4)GlcNAc(b1-3)Gal(b1-4)GlcNAc(b1-2)Man(a1-6)]GalNAc
# Outline: as §1
# [17] = biological target: Neu5Ac(a2-6)Gal(b1-4)GlcNAc(b1-3)Gal(b1-4)[Fuc(a1-3)]GlcNAc(b1-3)Gal(b1-4)[Fuc(a1-3)]GlcNAc
# Outline: as §1
# [18] = biological target: Neu5Ac(a2-6)Gal(b1-4)GlcNAc6S
# Outline: as §1
# Neu5Gc(a2-3)Gal(b1-4)Glc = biological target: Neu5Gc(a2-3)Gal(b1-4)Glc
# Outline: as §1
# [19] = biological target: Neu5Gc(a2-3)Gal(b1-4)GlcNAc(b1-3)Gal(b1-4)GlcNAc(b1-2)Man(a1-3)[Neu5Gc(a2-3)Gal(b1-4)GlcNAc(b1-3)Gal(b1-4)GlcNAc(b1-2)Man(a1-6)]Man(b1-4)GlcNAc(b1-4)GlcNAc
# Outline: as §1
# [20] = biological target: Neu5Gc(a2-8)Neu5Ac(a2-3)Gal(b1-4)GlcNAc
# Outline: as §1
binder,measurement,setting,value
B1,glycan array binding signal (z-score),[1],-0.514
same,glycan array binding signal (z-score),[2],0.862
same,glycan array binding signal (z-score),[3],0.866
same,glycan array binding signal (z-score),[4],0.127
same,glycan array binding signal (z-score),[5],-0.108
same,glycan array binding signal (z-score),MurNAc(b1-4)GlcNAc,-0.51
same,glycan array binding signal (z-score),[6],-0.068
same,glycan array binding signal (z-score),[7],-0.469
same,glycan array binding signal (z-score),[8],-0.379
same,glycan array binding signal (z-score),[9],-0.347
same,glycan array binding signal (z-score),[10],1.06
same,glycan array binding signal (z-score),[11],0.767
same,glycan array binding signal (z-score),[12],-0.428
same,glycan array binding signal (z-score),Neu5Ac(a2-6)Gal,-0.387
same,glycan array binding signal (z-score),[13],-0.298
same,glycan array binding signal (z-score),[14],-0.056
same,glycan array binding signal (z-score),[15],-0.436
same,glycan array binding signal (z-score),[16],0.008
same,glycan array binding signal (z-score),[17],-0.291
same,glycan array binding signal (z-score),[18],0.855
same,glycan array binding signal (z-score),Neu5Gc(a2-3)Gal(b1-4)Glc,-0.246
same,glycan array binding signal (z-score),[19],0.362
same,glycan array binding signal (z-score),[20],-0.344

# Reference: the supplement of paper PMC8728848
